This note sets out measurements from the supplement of paper PMC10338343.

± gives the standard deviation.

Assay [1] concerns MILI (PIWIL2) piRISC loaded with L1MC piRNA (26 nt). Description: pre-steady-state target cleavage rate (min^-1); guide: L1MC piRNA 5'p-UAACUAAAUACUAUGCAAGCUGUAGG; higher = faster piRNA-guided slicing of the target. The gist of the method:
(§1)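 Three pooled Cleave-'n-Seq trials supplied the data, with k3 capped at 0.0001 min^-1. In each, […] transcribed, DNA-blocked target RNA library and 1 nM active affinity-purified piRISC with one synthetic guide reacted in HEPES–potassium acetate buffer at 33 °C for 0–8 or 0–960 min, with or without 500 nM GTSF1 partner protein. Uncleaved targets were sequenced and normalised to depth and to weakly complementary targets. A burst-and-steady-state fit provided the pre-steady-state cleavage rate.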

Assay [2] deals with EfPiwi piRISC loaded with L1MC piRNA (26 nt). Put plainly: pre-steady-state target cleavage rate (min^-1); auxiliary factor: 500 nM Ephydatia muelleri Gtsf1; guide: L1MC piRNA 5'p-UAACUAAAUACUAUGCAAGCUGUAGG; MIWI and MILI are mouse PIWI proteins and EfPiwi is from a freshwater sponge; tags in brackets are library labels; higher = faster piRNA-guided slicing of the target. An outline of the steps:
as §1

[3] abbreviates: auxiliary factor: 500 nM mouse GTSF1.
The mark [4] stands for this setting: auxiliary factor: none (no GTSF1).

UCCUGCUACAGCUUGCAUAGUAUUUUGUUA: the “pre-steady-state target cleavage rate” value worked out at 0.168 ± 0.025 in assay [1] (setting [3]), 0.00464 ± 0.0019 in assay [1] (setting [4]) and 0.00916 ± 0.0029 in assay [2].

With UCCUGCUACAGCUUGCUAAGUAUUUAGUUA, the “pre-steady-state target cleavage rate” value in assay [1] (setting [3]) came to 0.176 ± 0.018; in assay [1] (setting [4]), 0.00399 ± 0.0022; in assay [2], 0.00353 ± 0.0029.

In the case of UCCUGCUACGCUUGCAUAGUAUUUAGUUA, the “pre-steady-state target cleavage rate” value in assay [1] (setting [3]) was 0.291 ± 0.025; in assay [1] (setting [4]) it was 0.0067 ± 0.0024; in assay [2], 0.0122 ± 0.0033.

Turning to UCCUGGAUGAGCUUGCAUAGUAAUUUAGUUA, the “pre-steady-state target cleavage rate” value in assay [1] (setting [3]) was found to be 0.0721 ± 0.0082; in assay [1] (setting [4]), 0.00789 ± 0.0023; in assay [2], 0.00357 ± 0.0029.

Regarding UCCUGGAUCAUCUUGCAUAGUAUUUAGUUA, the “pre-steady-state target cleavage rate” value in assay [1] (setting [3]) was found to be 0.241 ± 0.014; in assay [1] (setting [4]), 0.00614 ± 0.002; in assay [2], 0.101 ± 0.023.

Regarding UCCUGGAUGUCCUUACAUAGUAUUUAGUUA, the figures for the “pre-steady-state target cleavage rate” value in assay [1] (setting [3]), in assay [1] (setting [4]) and in assay [2] were 0.0839 ± 0.012, 0.00844 ± 0.002 and 0.00492 ± 0.0036, respectively.

In the case of UCCUCCUACCGCUUGCAUAGUAUUUAGUUA, the “pre-steady-state target cleavage rate” value in assay [1] (setting [3]) came to 0.305 ± 0.015; in assay [1] (setting [4]), 0.0125 ± 0.003; in assay [2] it was 0.0865 ± 0.023.

UCCUGGAUGUGCUUGCAUAGUUUUUAGUUA: the “pre-steady-state target cleavage rate” value was determined as 0.0127 ± 0.0066 in assay [1] (setting [3]), 0.00796 ± 0.0026 in assay [1] (setting [4]) and 0.00538 ± 0.0024 in assay [2].

Take UCCUCCUACAGGAUGCAUAGUAUUUAGUUA: the “pre-steady-state target cleavage rate” value in assay [1] (setting [3]) was 0.273 ± 0.013; in assay [1] (setting [4]), 0.00736 ± 0.0024; in assay [2] it was 0.0467 ± 0.011.

As to UCCUGGAACAGCUUCCAAAGUAUUUAGUUA, the “pre-steady-state target cleavage rate” value in assay [1] (setting [3]) came out at 0.137 ± 0.015; in assay [1] (setting [4]), 0.00525 ± 0.0018; in assay [2], 0.00262 ± 0.0019.

Consider UCCUGGUACAGCUUGCAUAGUAUUAUGUUA, for which the results for the “pre-steady-state target cleavage rate” value in assay [1] (setting [3]), in assay [1] (setting [4]) and in assay [2] were 0.131 ± 0.032, 0.00435 ± 0.0031 and 0.00349 ± 0.0025, respectively.

Consider UCCUGGAACACCUUGCAUAGUAUUUAGUUA, for which the “pre-steady-state target cleavage rate” value in assay [1] (setting [3]) is 0.234 ± 0.026; in assay [1] (setting [4]) it was 0.00811 ± 0.0025; in assay [2], 0.0061 ± 0.0032.

Consider UCCUGGAUGUCGUUUGCAUAGUAUUUAGUUA, for which the entries for the “pre-steady-state target cleavage rate” value in assay [1] (setting [3]), in assay [1] (setting [4]) and in assay [2] were 0.13 ± 0.013, 0.00976 ± 0.0036 and 0.0445 ± 0.013, respectively.

On to UCCUGGUACAGGAAGCAUAGUAUUUAGUUA, for which the “pre-steady-state target cleavage rate” value was 0.223 ± 0.025 in assay [1] (setting [3]), 0.00538 ± 0.0026 in assay [1] (setting [4]) and 0.00248 ± 0.0023 in assay [2].

Regarding UCCUGGAUGAGCUUGCAUUGUAUUUAGUAA, the figures for the “pre-steady-state target cleavage rate” value in assay [1] (setting [3]), in assay [1] (setting [4]) and in assay [2] were 0.127 ± 0.021, 0.00311 ± 0.0025 and 0.00311 ± 0.0025, respectively.

As to UCCUGGAACGCUUGCAUAGUAUUUAGUUA, the “pre-steady-state target cleavage rate” value in assay [1] (setting [3]) worked out at 0.239 ± 0.015; in assay [1] (setting [4]), 0.00644 ± 0.0019; in assay [2], 0.0259 ± 0.0076.

For the sequence UCCUCUACAGCUUGCAUAGUAUUUAGUUA, the “pre-steady-state target cleavage rate” value was 0.31 ± 0.013 in assay [1] (setting [3]), 0.00953 ± 0.0028 in assay [1] (setting [4]) and 0.183 ± 0.045 in assay [2].
